# For some assays here: Potency and affinity values are given separately.
# Columns and labels:
# Design in all cases: scale not given: direction of the effect not stated beside the values
# [1] = target: Protein translocase subunit SecA (Escherichia coli (strain K12)) (UniProt P10408); assay: Assay to Identify E. coli SecA ATPase Inhibitors; type: functional; settings: 30 µM
# [2] = target: T1, Ubiquitin-activating enzyme e1, putative (Leishmania donovani (strain BPK282A1)) (UniProt E9BSI1); assay: Leishmania donovani Ubiquitin Activating Enzyme (LdE1); type: functional; settings: 30 µM
# T1 sequence (whole entry): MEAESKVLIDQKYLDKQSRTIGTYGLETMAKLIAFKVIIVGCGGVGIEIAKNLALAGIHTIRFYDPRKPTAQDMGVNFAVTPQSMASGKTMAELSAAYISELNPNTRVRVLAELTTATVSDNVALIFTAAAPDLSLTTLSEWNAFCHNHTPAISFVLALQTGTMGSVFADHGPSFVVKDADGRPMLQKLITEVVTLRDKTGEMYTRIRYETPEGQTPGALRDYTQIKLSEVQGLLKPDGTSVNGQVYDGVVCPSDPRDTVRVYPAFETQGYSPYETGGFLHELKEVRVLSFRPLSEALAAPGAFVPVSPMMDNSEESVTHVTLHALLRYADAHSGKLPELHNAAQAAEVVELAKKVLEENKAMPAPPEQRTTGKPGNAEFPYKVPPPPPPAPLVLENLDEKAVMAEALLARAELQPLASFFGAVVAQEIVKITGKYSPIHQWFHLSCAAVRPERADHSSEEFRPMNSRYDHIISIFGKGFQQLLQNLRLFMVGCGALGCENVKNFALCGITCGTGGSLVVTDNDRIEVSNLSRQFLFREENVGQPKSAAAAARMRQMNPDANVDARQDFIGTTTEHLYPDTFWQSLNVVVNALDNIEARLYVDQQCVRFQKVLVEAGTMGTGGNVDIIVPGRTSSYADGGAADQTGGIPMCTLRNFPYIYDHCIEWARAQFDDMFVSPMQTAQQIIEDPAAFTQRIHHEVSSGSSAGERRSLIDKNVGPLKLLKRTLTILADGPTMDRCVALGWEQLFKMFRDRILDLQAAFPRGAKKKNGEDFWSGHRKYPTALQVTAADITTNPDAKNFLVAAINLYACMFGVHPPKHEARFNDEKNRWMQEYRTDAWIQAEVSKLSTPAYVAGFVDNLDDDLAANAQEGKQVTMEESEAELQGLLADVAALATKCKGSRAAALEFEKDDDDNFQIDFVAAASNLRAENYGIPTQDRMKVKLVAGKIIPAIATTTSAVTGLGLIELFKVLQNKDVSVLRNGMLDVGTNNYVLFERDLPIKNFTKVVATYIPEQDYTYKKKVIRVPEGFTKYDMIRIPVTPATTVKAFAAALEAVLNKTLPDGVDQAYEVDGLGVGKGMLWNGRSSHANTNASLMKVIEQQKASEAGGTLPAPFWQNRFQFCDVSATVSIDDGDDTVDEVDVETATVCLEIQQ
# [3] = target: AMP-activated protein kinase, AMPK (Homo sapiens) (UniProt P54646+O43741+P54619+Q9UGJ0+Q9Y478+Q13131+Q9UGI9); assay: AMP-dependent Kinase enzyme assay. An in vitro enzyme assay that detects ADP turnover that is directly proportional to AMPK activity. This uses naive AMPK that is activated during the assay with MK-8722; type: functional; settings: 30 µM
# [4] = target: Sialic acid-binding Ig-like lectin 9 (Homo sapiens) (UniProt Q9Y336); assay: Hs-Siglec9 ALPHAscreen SOP 20170721; settings: 10 µM
# Sequence of Sialic acid-binding Ig-like lectin 9 (Homo sapiens) (Q9Y336 whole entry): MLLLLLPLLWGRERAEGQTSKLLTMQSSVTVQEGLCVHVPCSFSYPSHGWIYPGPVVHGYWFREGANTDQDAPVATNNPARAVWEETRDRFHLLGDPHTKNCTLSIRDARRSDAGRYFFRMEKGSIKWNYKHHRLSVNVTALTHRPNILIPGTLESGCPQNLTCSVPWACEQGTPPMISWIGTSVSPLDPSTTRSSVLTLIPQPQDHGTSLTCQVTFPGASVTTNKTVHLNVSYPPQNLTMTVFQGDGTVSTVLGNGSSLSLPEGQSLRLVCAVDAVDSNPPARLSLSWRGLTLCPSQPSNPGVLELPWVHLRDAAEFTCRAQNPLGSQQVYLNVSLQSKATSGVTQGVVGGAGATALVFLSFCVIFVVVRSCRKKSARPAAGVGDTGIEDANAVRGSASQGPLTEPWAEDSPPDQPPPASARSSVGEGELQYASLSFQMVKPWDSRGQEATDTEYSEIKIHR
# Trypanosoma cruzi = assay: Trypanosoma cruzi phosphomannomutase and mannose-1-phosphate guanylyltransferase assay; type: functional; settings: 10 µM
# [5] = target: T2, Arginase-2, mitochondrial (Homo sapiens) (UniProt P78540); assay: in vitro enzyme assay to detect the production of urea directly proportional to the activity of Arginase II; type: functional; settings: 33.3 µM; note: in the data most compounds retested in dose-response had high values
# T2 sequence (whole entry): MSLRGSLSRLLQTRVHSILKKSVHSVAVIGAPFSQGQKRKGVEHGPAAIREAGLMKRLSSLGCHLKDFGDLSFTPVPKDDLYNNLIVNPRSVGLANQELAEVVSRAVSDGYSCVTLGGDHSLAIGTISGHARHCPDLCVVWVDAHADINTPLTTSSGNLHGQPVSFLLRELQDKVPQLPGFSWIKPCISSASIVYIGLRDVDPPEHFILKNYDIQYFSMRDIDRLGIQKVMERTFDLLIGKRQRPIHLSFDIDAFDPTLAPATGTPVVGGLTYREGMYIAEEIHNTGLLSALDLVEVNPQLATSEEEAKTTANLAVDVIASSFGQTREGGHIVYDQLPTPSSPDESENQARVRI
# [6] = target: T3, Proteasome subunit beta (Trypanosoma cruzi) (UniProt O96673); assay: Trypanosoma cruzi proteasome chymotrypsin-like activity (TcProtChymo) assay.; note: in the data most compounds retested in dose-response had high values; type: functional; settings: 9.37 µM
# T3 sequence (whole entry): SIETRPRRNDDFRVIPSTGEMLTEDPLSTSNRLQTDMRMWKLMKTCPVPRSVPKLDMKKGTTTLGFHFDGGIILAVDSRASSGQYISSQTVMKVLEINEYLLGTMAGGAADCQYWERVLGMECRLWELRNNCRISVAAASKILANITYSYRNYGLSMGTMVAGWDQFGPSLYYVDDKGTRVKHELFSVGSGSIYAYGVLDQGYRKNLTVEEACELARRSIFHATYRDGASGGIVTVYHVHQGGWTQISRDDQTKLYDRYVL
# Homo sapiens = species: Homo sapiens; assay: To identify inhibition of the IFN signalling (Jak-Stat) pathway via expression of an eGFP reporter gene under the control of an IFN-stimulated response element (ISRE) containing MxA promoter.; type: functional; settings: 30 µM
# [7] = target: T4, Tyrosyl-tRNA synthetase, putative (Trypanosoma cruzi (strain CL Brener)) (UniProt Q4DSP6); assay: Trypanosoma cruzi tyrosyl tRNA synthetase (TcYRS) _High Tyrosine SOP; type: functional; settings: 30 µM; note: in the data most compounds retested in dose-response had high values
# T4 sequence (whole entry): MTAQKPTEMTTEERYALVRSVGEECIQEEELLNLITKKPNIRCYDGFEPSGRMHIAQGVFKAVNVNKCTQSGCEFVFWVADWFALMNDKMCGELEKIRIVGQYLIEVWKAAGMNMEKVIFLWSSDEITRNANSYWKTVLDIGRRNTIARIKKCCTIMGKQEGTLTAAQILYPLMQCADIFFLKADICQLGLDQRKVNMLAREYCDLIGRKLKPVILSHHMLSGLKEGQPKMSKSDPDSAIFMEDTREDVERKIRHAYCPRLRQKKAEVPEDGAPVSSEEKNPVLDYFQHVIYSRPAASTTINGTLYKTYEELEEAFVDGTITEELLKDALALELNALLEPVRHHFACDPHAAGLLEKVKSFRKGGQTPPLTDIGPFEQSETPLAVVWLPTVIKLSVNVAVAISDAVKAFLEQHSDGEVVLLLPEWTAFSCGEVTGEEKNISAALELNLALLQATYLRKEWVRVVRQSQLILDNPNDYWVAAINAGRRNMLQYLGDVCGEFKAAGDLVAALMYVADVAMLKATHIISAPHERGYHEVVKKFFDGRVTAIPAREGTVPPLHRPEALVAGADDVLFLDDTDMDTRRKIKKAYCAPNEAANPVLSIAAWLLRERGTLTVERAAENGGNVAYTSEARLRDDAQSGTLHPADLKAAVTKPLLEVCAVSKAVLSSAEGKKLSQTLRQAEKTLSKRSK
# [8] = target: T4, Tyrosyl-tRNA synthetase, putative (Trypanosoma cruzi (strain CL Brener)); assay: Trypanosoma cruzi tyrosyl tRNA synthetase (TcYRS) SOP; type: functional; settings: 30 µM
# [9] = target: Chromo domain-containing protein 1 (Saccharomyces cerevisiae (strain ATCC 204508 / S288c) (Baker's yeast)) (UniProt P32657); assay: ScCHD-1 Enzyme Inhibition Assay; type: functional; settings: 30 µM; note: in the data most compounds retested in dose-response had high values
# Sequence of Chromo domain-containing protein 1 (Saccharomyces cerevisiae (strain ATCC 204508 / S288c) (Baker's yeast)) (P32657 whole entry, the tested form may be a part): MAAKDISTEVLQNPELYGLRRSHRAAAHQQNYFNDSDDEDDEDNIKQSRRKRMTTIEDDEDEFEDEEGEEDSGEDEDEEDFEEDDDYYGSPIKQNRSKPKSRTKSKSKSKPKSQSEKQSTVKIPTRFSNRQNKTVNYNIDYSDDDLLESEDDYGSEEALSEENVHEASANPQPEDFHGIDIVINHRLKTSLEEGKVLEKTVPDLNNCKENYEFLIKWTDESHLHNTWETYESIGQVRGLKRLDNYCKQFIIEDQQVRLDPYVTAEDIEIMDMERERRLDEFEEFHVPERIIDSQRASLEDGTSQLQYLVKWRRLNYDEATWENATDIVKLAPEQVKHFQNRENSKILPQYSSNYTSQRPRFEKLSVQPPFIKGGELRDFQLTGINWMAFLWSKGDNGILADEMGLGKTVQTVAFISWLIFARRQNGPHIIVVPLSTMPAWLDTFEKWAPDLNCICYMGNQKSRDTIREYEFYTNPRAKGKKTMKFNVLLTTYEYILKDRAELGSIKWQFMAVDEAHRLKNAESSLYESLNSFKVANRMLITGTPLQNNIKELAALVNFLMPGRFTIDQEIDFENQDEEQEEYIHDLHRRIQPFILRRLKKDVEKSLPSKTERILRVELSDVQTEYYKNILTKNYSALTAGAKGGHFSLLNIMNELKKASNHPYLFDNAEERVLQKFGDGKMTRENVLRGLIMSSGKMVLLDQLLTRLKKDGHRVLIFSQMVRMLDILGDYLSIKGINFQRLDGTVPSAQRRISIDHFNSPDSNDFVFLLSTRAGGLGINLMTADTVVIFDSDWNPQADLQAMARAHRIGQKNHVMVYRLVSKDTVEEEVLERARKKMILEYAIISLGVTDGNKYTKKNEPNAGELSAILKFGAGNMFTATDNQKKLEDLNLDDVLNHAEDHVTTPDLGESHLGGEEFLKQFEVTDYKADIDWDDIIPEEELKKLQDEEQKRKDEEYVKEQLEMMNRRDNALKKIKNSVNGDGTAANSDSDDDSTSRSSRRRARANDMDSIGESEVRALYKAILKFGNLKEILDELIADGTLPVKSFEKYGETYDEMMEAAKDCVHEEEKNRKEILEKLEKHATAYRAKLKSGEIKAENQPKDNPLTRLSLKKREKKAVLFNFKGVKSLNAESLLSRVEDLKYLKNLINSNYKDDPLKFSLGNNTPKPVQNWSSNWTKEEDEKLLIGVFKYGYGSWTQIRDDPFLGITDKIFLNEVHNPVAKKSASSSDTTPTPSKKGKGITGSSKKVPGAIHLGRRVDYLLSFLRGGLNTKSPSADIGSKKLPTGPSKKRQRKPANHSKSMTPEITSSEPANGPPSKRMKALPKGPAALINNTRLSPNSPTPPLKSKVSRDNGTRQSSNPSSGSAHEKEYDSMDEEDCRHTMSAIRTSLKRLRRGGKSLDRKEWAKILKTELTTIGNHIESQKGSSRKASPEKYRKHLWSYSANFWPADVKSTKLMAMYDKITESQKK
# Sequence of Protein translocase subunit SecA (Escherichia coli (strain K12)) (P10408 whole entry): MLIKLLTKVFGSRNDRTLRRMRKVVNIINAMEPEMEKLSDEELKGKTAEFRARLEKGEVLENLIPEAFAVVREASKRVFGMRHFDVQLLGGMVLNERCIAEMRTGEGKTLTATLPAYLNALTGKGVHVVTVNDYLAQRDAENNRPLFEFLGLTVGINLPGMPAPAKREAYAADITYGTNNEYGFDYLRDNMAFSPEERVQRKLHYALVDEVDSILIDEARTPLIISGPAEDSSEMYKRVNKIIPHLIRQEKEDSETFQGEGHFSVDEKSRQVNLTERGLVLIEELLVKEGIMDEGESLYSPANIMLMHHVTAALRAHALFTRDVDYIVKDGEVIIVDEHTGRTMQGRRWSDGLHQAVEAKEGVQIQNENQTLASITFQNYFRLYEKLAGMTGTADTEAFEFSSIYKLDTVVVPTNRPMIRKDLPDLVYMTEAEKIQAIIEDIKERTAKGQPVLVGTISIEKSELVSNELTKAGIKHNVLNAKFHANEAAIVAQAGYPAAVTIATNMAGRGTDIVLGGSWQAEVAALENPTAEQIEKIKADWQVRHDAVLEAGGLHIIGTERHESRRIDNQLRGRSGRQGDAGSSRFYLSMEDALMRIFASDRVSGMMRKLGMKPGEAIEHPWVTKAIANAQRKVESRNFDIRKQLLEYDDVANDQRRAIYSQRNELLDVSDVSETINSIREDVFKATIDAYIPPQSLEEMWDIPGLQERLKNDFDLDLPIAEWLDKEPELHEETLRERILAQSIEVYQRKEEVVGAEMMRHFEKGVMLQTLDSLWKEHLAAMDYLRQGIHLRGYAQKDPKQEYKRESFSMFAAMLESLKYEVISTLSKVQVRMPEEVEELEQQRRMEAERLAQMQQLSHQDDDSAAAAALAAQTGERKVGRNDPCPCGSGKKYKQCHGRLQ
SMILES,Percent Effect [1] [%],Percent Effect [2] [%],Percent Effect [3] [%],Percent Effect [4] [%],Percent Effect (Trypanosoma cruzi) [%],Percent Effect [5] [%],Percent Effect [6] [%],Percent Effect (Homo sapiens) [%],Percent Effect [7] [%],Percent Effect [8] [%],Percent Effect [9] [%]
CCOc1nc2cccnc2n(CC(=O)NCCOC)c1=O,-0.937,23.4,3.02,-0.135,3.85,-1.94,10.4,3.76,3.17,11.5,-9.72
CCc1noc(CNc2ccc(F)cc2OCC2CC2)n1,0.992,18.9,-7.79,18.2,-1.54,7.14,9.83,10.8,1.59,12.2,-3.79
Cc1nn(C)c(N2CCOCC2)c1CNC1CCOc2ccccc21 (stereo not given),-4.35,10.1,-4.31,8.19,1.04,0.38,2.54,-11.4,7.39,11.4,-3.12
O=C(Cc1ccc(F)cc1)N1CCn2cc(Cn3cccn3)nc2C1,-3.25,10.8,5.39,-3.22,-1.66,6.69,8.12,-1.16,5.41,20.5,0.365
COC(=O)CCNC(=O)C1CC(=O)N(C2CCCC2)C1 (stereo not given),-4.42,-2.7,-0.395,-6.64,-0.781,-2.08,5.83,-6.8,1.98,6.1,-2.5
CS(=O)(=O)NC1CCN(C(=O)NCCNc2ccccn2)CC1,-6.26,10.8,0.725,-1.36,-10.7,3.14,4.85,14.7,-0.99,1.22,-1.89
CC(C)Nc1ncc(CN2C[C@@H](CN3CCC(O)CC3)[C@@H](CO)C2)cn1,-5.5,2.67,-4.76,7.2,2.43,-0.521,12.2,8.53,4.92,11.1,-8.5
Cc1n[nH]c(C2CN(C(=O)CCc3ccco3)CCO2)n1 (stereo not given),-1.8,7.89,9.83,-2.52,3.6,3.55,21,21.1,2.13,7.79,-3.66
CN(CCc1ccccc1)c1cnn(CC(=O)N2CCSCC2)c(=O)c1,-1.2,0,19.7,12.4,-4.5,2.73,-1.6,4.15,1.07,2.5,0.365
Cn1cc(C(=O)N2C[C@@H]3COC[C@]3(COCc3cccnc3)C2)cn1,0.921,13,7.58,1.08,-4.83,11,17.4,3.89,0,8.97,-5.24
